Reference: PubChem BioAssay
Where “and” joins values, the source holds several entries; their conditions need not be identical. Identical values can stand only once. Calls of active or inactive are those of the source. Unless noted, no rule for the calls is given here.

What was measured:
[1] = system: Hepatitis C virus NS3 helicase; experiment: HCV NS3 helicase inhibitors, primary screen, biochemical, fluorescence polarization, LOPAC1280 library (AID 687035; in the data active = inhibition above about 37%); details: Purified HCV NS3 helicase, Cy5-dT15 ssDNA binding fluorescence polarization; stronger effect = higher value; concentration not given here
[2] = Cy5 fluorescence quenching or enhancement artefacts, artefact control for HCV NS3 helicase inhibitor project, biochemical, LOPAC1280 (AID 687037); details: Cy5-DNA-NS3h complex fluorescence interference counterscreen
[3] = stimulators of nuclear beta-catenin in C2C12, primary screen, imaging, WNT3A-conditioned medium, mouse C2C12, NPC library (AID 1117326; in the data active = nuclear beta-catenin stimulation mostly above about 4.2%, no sharp cut-off; inactive = mostly below about 10%); details: stronger effect = higher value
[4] = system: Hepatitis C virus NS3 helicase; experiment: HCV NS3 helicase inhibitors, primary screen, biochemical, fluorescence polarization, NIH Clinical Collection (AID 743270); details: NS3 helicase binding to Cy5-dT15 DNA, stronger effect = higher value, concentration not given here
[5] = target: Single-stranded DNA-binding protein (Escherichia coli (strain K12)) (UniProt P0AGE0); experiment: E. coli SSB displacement from DNA, counter-screen for HCV NS3 helicase inhibitor project, biochemical, fluorescence polarization, NIH Clinical Collection (AID 743271; in the data active = inhibition above about 28%); details: stronger effect = higher value, concentration not given here
[6] = fluorescence interference in NS3h assay format, artefact control for HCV NS3 helicase inhibitor project, biochemical, NIH Clinical Collection (AID 743272); details: fluorescence interference counterscreen, stronger effect = lower value;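 also: HCV NS3 helicase with a Cy5 labelled single stranded DNA probe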
[7] = Cy5 fluorescence interference with SSB-bound oligo, artefact control for HCV NS3 helicase inhibitor project, biochemical, NIH Clinical Collection, E. coli SSB (AID 743268)
[8] = system: Neuropilin-2 / VEGF-C interaction (human); experiment: inhibitors of NRP2–VEGF-C binding, biochemical, microplate binding format, z-score (AID 743281); details: microplate NRP2/VEGF-C binding assay; stronger effect = lower value

CCn1cc(C(=O)O)c(=O)c2cc(F)c(N3CCNC(C)C3)c(F)c21 (configuration not stated)
1.2%: nuclear beta-catenin stimulation ([3]; stimulation, at 2 µM)
inactive: inhibition [1] -1% | fluorescence ratio (interference) [2] 1 | nuclear beta-catenin stimulation ([3]; at 10 µM) 1.8%

O=C1CC2(CCCC2)CC(=O)N1CCCCN1CCN(c2ncccn2)CC1
inactive: inhibition [1] 0% | fluorescence ratio (interference) [2] 1 | inhibition [4] -6.82% | inhibition [5] 1.05% | fluorescence ratio [6] 1.03 | nuclear beta-catenin stimulation ([3]; at 10 µM) 0.7%
2.6%: nuclear beta-catenin stimulation ([3]; stimulation, at 2 µM)

COc1ccc(CC2c3cc(OC)c(OC)cc3CC[N+]2(C)CCC(=O)OCCCCCOC(=O)CC[N+]2(C)CCc3cc(OC)c(OC)cc3C2Cc2ccc(OC)c(OC)c2)cc1OC (configuration not stated)
0.3%: nuclear beta-catenin stimulation ([3]; stimulation, at 2 µM)
inactive: fluorescence ratio [7] 1.03 | inhibition [4] -1.09% | inhibition [5] 1.97% | fluorescence ratio [6] 1.02 | outcome [8] | nuclear beta-catenin stimulation ([3]; at 10 µM) 21.5%

O=C(CCNNC(=O)c1ccncc1)NCc1ccccc1
0.1%: nuclear beta-catenin stimulation ([3]; stimulation, at 2 µM)
inactive: inhibition [1] -4% | fluorescence ratio (interference) [2] 1 | fluorescence ratio [7] 1.01 | inhibition [4] 0.66% | inhibition [5] -1.97% | fluorescence ratio [6] 0.97 | z-score [8] -0.136 | nuclear beta-catenin stimulation ([3]; at 10 µM) -1%

COc1cc2nc(N3CCN(C(=O)C4CCCO4)CC3)nc(N)c2cc1OC (configuration not stated)
inactive: inhibition [1] -3% | fluorescence ratio (interference) [2] 1 | fluorescence ratio [7] 0.99 and 1.03 | inhibition [4] 0.4% and -6.82% | inhibition [5] -3.18% and 1.05% | fluorescence ratio [6] 0.95 and 1.02 | z-score [8] -0.533 | nuclear beta-catenin stimulation ([3]; at 10 µM) 0.8%
1.4%: nuclear beta-catenin stimulation ([3]; stimulation, at 2 µM)

Clc1ccccc1C(c1ccccc1)(c1ccccc1)n1ccnc1
1.7%: nuclear beta-catenin stimulation ([3]; stimulation, at 2 µM)
inactive: inhibition [1] -2% | fluorescence ratio (interference) [2] 1 | fluorescence ratio [7] 0.9 | inhibition [4] 5.94% | inhibition [5] 6.83% | fluorescence ratio [6] 0.9 | z-score [8] 0.266 | nuclear beta-catenin stimulation ([3]; at 10 µM) 1.1%

Cc1nccn1CC1CCc2c(c3ccccc3n2C)C1=O (configuration not stated)
1.9%: nuclear beta-catenin stimulation ([3]; stimulation, at 2 µM)
inactive: fluorescence ratio [7] 0.99 and 1.12 | inhibition [4] 0.4% and -4.09% | inhibition [5] 3.75% and 1.05% | fluorescence ratio [6] 0.97 and 1.02 | z-score [8] -0.188 | nuclear beta-catenin stimulation ([3]; at 10 µM) -0.2%

Cc1ncc([N+](=O)[O-])n1CC(O)CCl (configuration not stated)
inactive: fluorescence ratio [7] 0.99 | inhibition [4] 5.94% | inhibition [5] 0.67% | fluorescence ratio [6] 0.99 | z-score [8] -0.43 | nuclear beta-catenin stimulation ([3]; at 10 µM) 0.8%
1.1%: nuclear beta-catenin stimulation ([3]; stimulation, at 2 µM)

CC(C)NCC(O)COc1ccc(COCCOC(C)C)cc1 (configuration not stated)
inactive: inhibition [1] 2% | fluorescence ratio (interference) [2] 1 | fluorescence ratio [7] 1.04 | inhibition [4] 1.19% | inhibition [5] -0.1% | fluorescence ratio [6] 0.94 | z-score [8] -0.164 | nuclear beta-catenin stimulation ([3]; at 10 µM) 0.8%
1.2%: nuclear beta-catenin stimulation ([3]; stimulation, at 2 µM)

CC(C)NCC(O)COc1ccc(CCOCC2CC2)cc1 (configuration not stated)
3.7%: nuclear beta-catenin stimulation ([3]; stimulation, at 2 µM)
inactive: inhibition [1] -6% | fluorescence ratio (interference) [2] 0.9 | fluorescence ratio [7] 1.03 | inhibition [4] 5.94% | inhibition [5] 3.75% | fluorescence ratio [6] 0.95 | z-score [8] -0.0183 | nuclear beta-catenin stimulation ([3]; at 10 µM) 3.6%

CN1CCC(=C2c3ccccc3CC(=O)c3sccc32)CC1
-1.2%: nuclear beta-catenin stimulation ([3]; stimulation, at 2 µM)
inactive: inhibition [1] -3% | fluorescence ratio (interference) [2] 1 | fluorescence ratio [7] 0.97 | inhibition [4] -6.33% | inhibition [5] -0.39% | fluorescence ratio [6] 0.93 | z-score [8] -0.206 | nuclear beta-catenin stimulation ([3]; at 10 µM) 1.3%

COc1ccccc1OCC(O)CN1CCN(CC(=O)Nc2c(C)cccc2C)CC1 (configuration not stated)
inactive: inhibition [1] -7% | fluorescence ratio (interference) [2] 0.9 | fluorescence ratio [7] 1.02 | inhibition [4] -3.56% | inhibition [5] -4.72% | fluorescence ratio [6] 0.9 | z-score [8] 0.514 | nuclear beta-catenin stimulation ([3]; at 10 µM) 2.5%
1.4%: nuclear beta-catenin stimulation ([3]; stimulation, at 2 µM)

Cc1ncc([N+](=O)[O-])n1CCO
0.7%: nuclear beta-catenin stimulation ([3]; stimulation, at 2 µM)
inactive: fluorescence ratio [7] 0.95 | inhibition [4] -2.77% | inhibition [5] 4.52% | fluorescence ratio [6] 0.88 | z-score [8] -0.317 | nuclear beta-catenin stimulation ([3]; at 10 µM) -0.2%
